From PubChem BioAssay (NCI) come the findings set out here.

Test systems include SK-MEL-2 melanoma; EKVX NSCLC; SN12C renal; UO-31 renal; TK-10 renal; ACHN renal; CAKI-1 renal; A498 renal; CCRF-CEM leukemia; MOLT-4 leukemia; RPMI-8226 leukemia; OVCAR-8 ovarian; OVCAR-5 ovarian; OVCAR-4 ovarian; SK-OV-3 ovarian; IGROV1 ovarian; OVCAR-3 ovarian; HS 578T breast; NCI/ADR-RES ovarian.
Common to all, as to test: NCI-60 one-dose screen, 48 h (100 = growth as untreated, 0 = no growth, -100 = all killed)
What all share (conditions): 10 µM unless noted

The panel holds about 83,000 compounds, 20% with a hit somewhere; the sample as a whole holds those more often.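 Values shown are percent growth following 48 h exposure of cells in 96-well plates to a single concentration of compound; below 10 was considered active.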 Unmarked numbers belong to inactive results. Calls of active or inactive are those of the source.

For the molecule `COc1ccc(/C=N/C2=C(C#N)C(c3ccc(OC)cc3)c3ccc4ccccc4c3O2)cc1` (configuration not stated), the growth in the experiment on SK-MEL-2 melanoma is 84.4%; with EKVX NSCLC, 85.1%; with SN12C renal it was 76.5%; in the experiment on UO-31 renal, 53.7%; in the experiment with TK-10 renal, 87.1%; in the experiment with ACHN renal, 81.4%. Further, the growth in the experiment on CAKI-1 renal is 37.3%; with A498 renal it was 26.6%; in the experiment with CCRF-CEM leukemia it was 77.4%; with MOLT-4 leukemia, 60.2%; with RPMI-8226 leukemia, 81.7%; in the experiment on OVCAR-8 ovarian it was 84.7%. In addition, the growth in the experiment with OVCAR-5 ovarian is 104%; in the experiment on OVCAR-4 ovarian, 85.4%; with SK-OV-3 ovarian, 77.6%; with IGROV1 ovarian it was 56.2%; in the experiment on OVCAR-3 ovarian, 78.9%; in the experiment with HS 578T breast, 84.2%. In addition, in the experiment on NCI/ADR-RES ovarian, the growth is 45%.

With `COc1cc(C2CC(=O)Nc3c2c(C)nn3-c2nc3ccccc3[nH]2)c(OC)c(OC)c1OC` (configuration not stated), the growth with SK-MEL-2 melanoma was 50%; in the experiment on EKVX NSCLC it was 86.4%; in the experiment with SN12C renal, 73.9%; in the experiment with UO-31 renal, 62.3%; with TK-10 renal, 12.5%; in the experiment with ACHN renal, 86.6%. Besides, the growth is 43.6% in the experiment on CAKI-1 renal; -9.27% (active) in the experiment on A498 renal; 39.6% in the experiment with CCRF-CEM leukemia; 20.3% in the experiment with MOLT-4 leukemia; 55.1% with RPMI-8226 leukemia; 47.4% with OVCAR-8 ovarian. Further, the growth is 104% with OVCAR-5 ovarian; 73.1% with OVCAR-4 ovarian; 40% in the experiment on SK-OV-3 ovarian; 76.9% in the experiment with IGROV1 ovarian; 12.2% in the experiment on OVCAR-3 ovarian; 25.5% in the experiment on HS 578T breast. The growth in the experiment on NCI/ADR-RES ovarian is 57.7%.

For the molecule `O=C(NCCc1ccc(O)c(O)c1)C12CC3CC(CC(C3)C1)C2`, the growth was 66.7% in the experiment with SK-MEL-2 melanoma; 111% in the experiment on EKVX NSCLC; 96.7% with SN12C renal; 66.2% in the experiment with UO-31 renal; 90.3% with TK-10 renal; 90.7% with ACHN renal. Moreover, the growth was 51.5% in the experiment with CAKI-1 renal; 101% in the experiment with A498 renal; 23.7% in the experiment on CCRF-CEM leukemia; 72.9% in the experiment with MOLT-4 leukemia; 22.5% in the experiment on RPMI-8226 leukemia; 95.6% in the experiment on OVCAR-8 ovarian. For the same molecule, the growth in the experiment on OVCAR-5 ovarian is 66.3%; in the experiment on OVCAR-4 ovarian, 87.3%; in the experiment with SK-OV-3 ovarian it was 86.7%; in the experiment with IGROV1 ovarian, 56.1%; in the experiment with OVCAR-3 ovarian, 86%; with HS 578T breast, 83.3%. Besides, the growth in the experiment with NCI/ADR-RES ovarian is 61.1%.

With `Cn1c(=O)c2c(nc(Cl)n2CCl)n(C)c1=O`, the growth in the experiment on SK-MEL-2 melanoma was 89.9%; with EKVX NSCLC, 112%; in the experiment on SN12C renal, 106%; in the experiment on UO-31 renal, 93.4%; with TK-10 renal, 95.6%; in the experiment with ACHN renal it was 104%. Besides, the growth in the experiment with CAKI-1 renal is 98.5%; with A498 renal, 118%; in the experiment on CCRF-CEM leukemia it was 84.9%; in the experiment with MOLT-4 leukemia, 99.7%; in the experiment with RPMI-8226 leukemia, 92.3%; with OVCAR-8 ovarian it was 83%. The growth with OVCAR-5 ovarian was 103%; in the experiment on OVCAR-4 ovarian, 83.2%; with SK-OV-3 ovarian it was 115%; in the experiment on IGROV1 ovarian, 53.8%; in the experiment with OVCAR-3 ovarian it was 116%; with HS 578T breast it was 83.8%. In addition, the growth with NCI/ADR-RES ovarian is 101%.

Regarding `COCCN(C(=O)c1ccc(F)cc1F)c1c(N)n(Cc2ccccc2)c(=O)[nH]c1=O`, the growth was 98.7% with SK-MEL-2 melanoma; 109% in the experiment with EKVX NSCLC; 108% in the experiment on SN12C renal; 83.4% in the experiment with UO-31 renal; 119% in the experiment with TK-10 renal; 103% in the experiment with ACHN renal. Besides, the growth with CAKI-1 renal is 106%; in the experiment with A498 renal, 100%; with CCRF-CEM leukemia, 94.5%; in the experiment with MOLT-4 leukemia it was 98.1%; with RPMI-8226 leukemia, 112%; with OVCAR-8 ovarian it was 112%. In addition, the growth with OVCAR-5 ovarian is 92.2%; with OVCAR-4 ovarian, 98.9%; in the experiment on SK-OV-3 ovarian, 111%; in the experiment on IGROV1 ovarian, 2.97% (active); in the experiment on OVCAR-3 ovarian, 115%; with HS 578T breast, 107%. In addition, the growth with NCI/ADR-RES ovarian was 110%.

Turning to `CCc1ccccc1NC(=O)/C(C#N)=C/c1ccc(OC)cc1`, the growth with SK-MEL-2 melanoma is 104%; with EKVX NSCLC it was 92.7%; in the experiment on SN12C renal, 94%; with UO-31 renal, 80.5%; in the experiment on TK-10 renal, 115%; with ACHN renal, 97.4%. Also, the growth was 103% with CAKI-1 renal; 100% in the experiment on A498 renal; 84.7% in the experiment on CCRF-CEM leukemia; 87.3% in the experiment on MOLT-4 leukemia; 91% with RPMI-8226 leukemia; 89.5% in the experiment with OVCAR-8 ovarian. Moreover, the growth with OVCAR-5 ovarian was 100%; with OVCAR-4 ovarian, 94.3%; in the experiment on SK-OV-3 ovarian, 105%; in the experiment with IGROV1 ovarian it was 115%; in the experiment with OVCAR-3 ovarian it was 92.6%; with HS 578T breast it was 92.6%. Also, in the experiment with NCI/ADR-RES ovarian, the growth was 97.8%.

Regarding `Cc1cc(C(=O)c2ccccc2)c(C)c2c1[nH]c1ccc(Cl)cc12`, the growth was 52.1% with SK-MEL-2 melanoma; 42.8% with EKVX NSCLC; 22.1% in the experiment on SN12C renal; 25% in the experiment on UO-31 renal; 93.7% in the experiment on TK-10 renal; 24.8% in the experiment with ACHN renal. Besides, the growth in the experiment with CAKI-1 renal is 24.7%; with A498 renal, -11.8% (active); with CCRF-CEM leukemia, 8.5% (active); in the experiment on MOLT-4 leukemia, 15.9%; in the experiment with RPMI-8226 leukemia it was -0.677% (active); in the experiment with OVCAR-8 ovarian, 21.9%. The growth in the experiment with OVCAR-5 ovarian was 43.5%; in the experiment with OVCAR-4 ovarian, 43.5%; in the experiment with SK-OV-3 ovarian, 38%; in the experiment with IGROV1 ovarian it was 19.1%; with OVCAR-3 ovarian, -51% (active); in the experiment on HS 578T breast, 33.2%. For the same molecule, in the experiment on NCI/ADR-RES ovarian, the growth is 7.25% (active).

In the case of `Cc1c(Cl)cc(-n2c(=O)c3ccccc3c3ccccc3c2=O)cc1Cl`, the growth in the experiment on SK-MEL-2 melanoma was 98.3%; in the experiment with EKVX NSCLC, 97%; in the experiment on SN12C renal, 85.2%; with UO-31 renal, 65.3%; in the experiment with TK-10 renal it was 111%; in the experiment with ACHN renal, 101%. In addition, the growth with CAKI-1 renal is 80.9%; in the experiment on A498 renal it was 141%; in the experiment with CCRF-CEM leukemia it was 97.9%; in the experiment with MOLT-4 leukemia, 95.5%; in the experiment on RPMI-8226 leukemia, 91.8%; with OVCAR-8 ovarian, 105%. Also, the growth in the experiment on OVCAR-5 ovarian is 101%; with OVCAR-4 ovarian, 104%; in the experiment with SK-OV-3 ovarian, 98.4%; in the experiment with IGROV1 ovarian it was 86.7%; in the experiment with OVCAR-3 ovarian, 127%; with HS 578T breast, 99.3%. In the experiment on NCI/ADR-RES ovarian, the growth is 102%.
